From paper PMC5700166

What was measured:
GST-Dm-Relish = target: T1, GST-Dm-Relish (Drosophila melanogaster, UniProt Q94527 99-473); test: protein-binding microarray (PBM); PBM: ~300 nM protein, 6 mM HEPES pH 7.8, 80 mM KCl, 0.5 mM EDTA, 0.5 mM EGTA, 6% glycerol, 35 ng/ul poly-dIdC, 1% milk, 1 h, room temperature; Ap Aiptasia and Nv Nematostella (sea anemones) / Co Capsaspora / Aq Amphimedon (sponge) / Dm Drosophila / Hu human; RHD is the Rel homology domain; high values mean tight binding; settings: dsDNA, one strand shown
T1 sequence: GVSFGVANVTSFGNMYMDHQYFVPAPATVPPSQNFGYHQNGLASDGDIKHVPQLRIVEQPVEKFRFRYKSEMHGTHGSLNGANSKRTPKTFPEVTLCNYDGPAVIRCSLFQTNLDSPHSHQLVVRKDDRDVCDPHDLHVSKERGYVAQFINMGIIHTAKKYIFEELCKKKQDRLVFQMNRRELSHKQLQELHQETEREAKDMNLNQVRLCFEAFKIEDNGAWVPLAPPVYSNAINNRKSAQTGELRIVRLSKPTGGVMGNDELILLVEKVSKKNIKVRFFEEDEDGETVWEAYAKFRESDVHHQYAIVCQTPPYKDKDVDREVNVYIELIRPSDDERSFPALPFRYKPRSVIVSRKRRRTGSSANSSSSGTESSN

GST-Aq-NF-kB = target: T2, GST-Aq-NF-kB (Amphimedon queenslandica, UniProt A9Y5G7 2-389); test: as above; settings: dsDNA, one strand shown
T2 sequence: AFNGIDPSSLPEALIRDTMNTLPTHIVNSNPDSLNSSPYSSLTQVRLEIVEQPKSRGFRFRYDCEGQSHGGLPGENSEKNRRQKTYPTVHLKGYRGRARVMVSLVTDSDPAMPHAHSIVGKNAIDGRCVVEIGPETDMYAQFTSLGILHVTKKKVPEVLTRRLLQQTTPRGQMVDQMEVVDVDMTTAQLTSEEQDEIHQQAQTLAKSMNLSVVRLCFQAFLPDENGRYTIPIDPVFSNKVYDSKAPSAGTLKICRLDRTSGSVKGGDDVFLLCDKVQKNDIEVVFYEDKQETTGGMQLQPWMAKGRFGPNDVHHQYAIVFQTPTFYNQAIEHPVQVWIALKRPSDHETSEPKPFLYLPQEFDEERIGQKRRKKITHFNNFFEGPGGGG

CCGATTAACATCACGAAAATTCCTGATGTTAATCGGGTCTTGATTCGCTTGACGCTGCTG
binding signal (GST-Dm-Relish): 1.12 z-score
binding signal (GST-Aq-NF-kB): 1.41 z-score

CCGATTAACATCAGGACTTTCCATGATGTTAATCGGGTCTTGATTCGCTTGACGCTGCTG
binding signal (GST-Dm-Relish): 3.27 z-score
binding signal (GST-Aq-NF-kB): 4.23 z-score

CCGATTAACATCAAAATTTCCACTGATGTTAATCGGGTCTTGATTCGCTTGACGCTGCTG
binding signal (GST-Dm-Relish): 1.61 z-score
binding signal (GST-Aq-NF-kB): 1.15 z-score

CCGATTAACATCAGGTCTTTCCATGATGTTAATCGGGTCTTGATTCGCTTGACGCTGCTG
binding signal (GST-Dm-Relish): 1.02 z-score
binding signal (GST-Aq-NF-kB): 1.55 z-score

CCGATTAACATCAGGAAATCCACTGATGTTAATCGGGTCTTGATTCGCTTGACGCTGCTG
binding signal (GST-Dm-Relish): 2.24 z-score
binding signal (GST-Aq-NF-kB): 1.15 z-score

CCGATTAACATCACGGAATTTTCTGATGTTAATCGGGTCTTGATTCGCTTGACGCTGCTG
binding signal (GST-Dm-Relish): 1.06 z-score
binding signal (GST-Aq-NF-kB): 2.35 z-score

CCGATTAACATCAGGAAAGACCATGATGTTAATCGGGTCTTGATTCGCTTGACGCTGCTG
binding signal (GST-Dm-Relish): 1.35 z-score
binding signal (GST-Aq-NF-kB): 1.49 z-score

CCGATTAACATCACGGGCATCCCTGATGTTAATCGGGTCTTGATTCGCTTGACGCTGCTG
binding signal (GST-Dm-Relish): 5.06 z-score
binding signal (GST-Aq-NF-kB): 3.09 z-score

CCGATTAACATCAAGTAATTTCCTGATGTTAATCGGGTCTTGATTCGCTTGACGCTGCTG
binding signal (GST-Dm-Relish): 2.36 z-score
binding signal (GST-Aq-NF-kB): 1.18 z-score

CCGATTAACATCAGGTAACTACCTGATGTTAATCGGGTCTTGATTCGCTTGACGCTGCTG
binding signal (GST-Dm-Relish): 3.08 z-score
binding signal (GST-Aq-NF-kB): 3.17 z-score

CCGATTAACATCAAAAATTCCACTGATGTTAATCGGGTCTTGATTCGCTTGACGCTGCTG
binding signal (GST-Dm-Relish): 2.3 z-score
binding signal (GST-Aq-NF-kB): 1.44 z-score

CCGATTAACATCAAAAATTCCGCTGATGTTAATCGGGTCTTGATTCGCTTGACGCTGCTG
binding signal (GST-Dm-Relish): 1.22 z-score
binding signal (GST-Aq-NF-kB): 1.89 z-score

CCGATTAACATCACGTGCTTTCCTGATGTTAATCGGGTCTTGATTCGCTTGACGCTGCTG
binding signal (GST-Dm-Relish): 2.88 z-score
binding signal (GST-Aq-NF-kB): 1.36 z-score

CCGATTAACATCAAAGGAATTCCTGATGTTAATCGGGTCTTGATTCGCTTGACGCTGCTG
binding signal (GST-Dm-Relish): 3.78 z-score
binding signal (GST-Aq-NF-kB): 2.38 z-score

CCGATTAACATCACAGGGTTTCCTGATGTTAATCGGGTCTTGATTCGCTTGACGCTGCTG
binding signal (GST-Dm-Relish): 2.82 z-score
binding signal (GST-Aq-NF-kB): 1.57 z-score

CCGATTAACATCAGGAAAAACCATGATGTTAATCGGGTCTTGATTCGCTTGACGCTGCTG
binding signal (GST-Dm-Relish): 2.39 z-score
binding signal (GST-Aq-NF-kB): 2.94 z-score

CCGATTAACATCAGGAAAAGTACTGATGTTAATCGGGTCTTGATTCGCTTGACGCTGCTG
binding signal (GST-Dm-Relish): 4.26 z-score
binding signal (GST-Aq-NF-kB): 1.14 z-score

CCGATTAACATCACGGAATTGCCTGATGTTAATCGGGTCTTGATTCGCTTGACGCTGCTG
binding signal (GST-Dm-Relish): 1.01 z-score
binding signal (GST-Aq-NF-kB): 1.14 z-score

CCGATTAACATCAGGGATGCCCATGATGTTAATCGGGTCTTGATTCGCTTGACGCTGCTG
binding signal (GST-Dm-Relish): 6.66 z-score
binding signal (GST-Aq-NF-kB): 2.22 z-score

CCGATTAACATCAACGGAAATCCTGATGTTAATCGGGTCTTGATTCGCTTGACGCTGCTG
binding signal (GST-Dm-Relish): 1.24 z-score
binding signal (GST-Aq-NF-kB): 1.17 z-score

CCGATTAACATCAAAGGAATTTCTGATGTTAATCGGGTCTTGATTCGCTTGACGCTGCTG
binding signal (GST-Dm-Relish): 1.13 z-score
binding signal (GST-Aq-NF-kB): 1.12 z-score

CCGATTAACATCAGAAAATTTCCTGATGTTAATCGGGTCTTGATTCGCTTGACGCTGCTG
binding signal (GST-Dm-Relish): 1.75 z-score
binding signal (GST-Aq-NF-kB): 2.09 z-score

CCGATTAACATCACGGAAAAACCTGATGTTAATCGGGTCTTGATTCGCTTGACGCTGCTG
binding signal (GST-Dm-Relish): 2.16 z-score
binding signal (GST-Aq-NF-kB): 3.55 z-score

CCGATTAACATCAGGAAATTACATGATGTTAATCGGGTCTTGATTCGCTTGACGCTGCTG
binding signal (GST-Dm-Relish): 5.09 z-score
binding signal (GST-Aq-NF-kB): 1.17 z-score

CCGATTAACATCACGGAAAGTACTGATGTTAATCGGGTCTTGATTCGCTTGACGCTGCTG
binding signal (GST-Dm-Relish): 4.11 z-score
binding signal (GST-Aq-NF-kB): 2.92 z-score

CCGATTAACATCAAGTACTTTCCTGATGTTAATCGGGTCTTGATTCGCTTGACGCTGCTG
binding signal (GST-Dm-Relish): 5.26 z-score
binding signal (GST-Aq-NF-kB): 1.81 z-score

CCGATTAACATCAGCGGAAATCCTGATGTTAATCGGGTCTTGATTCGCTTGACGCTGCTG
binding signal (GST-Dm-Relish): 1.26 z-score
binding signal (GST-Aq-NF-kB): 1.07 z-score

CCGATTAACATCAGGTTCTTACCTGATGTTAATCGGGTCTTGATTCGCTTGACGCTGCTG
binding signal (GST-Dm-Relish): 1.79 z-score
binding signal (GST-Aq-NF-kB): 1.38 z-score

CCGATTAACATCAAGGAAATTCCTGATGTTAATCGGGTCTTGATTCGCTTGACGCTGCTG
binding signal (GST-Dm-Relish): 2.23 z-score
binding signal (GST-Aq-NF-kB): 4.14 z-score

CCGATTAACATCACGTAAATTCCTGATGTTAATCGGGTCTTGATTCGCTTGACGCTGCTG
binding signal (GST-Dm-Relish): 1.43 z-score
binding signal (GST-Aq-NF-kB): 1.08 z-score

CCGATTAACATCAGGATTTTTTATGATGTTAATCGGGTCTTGATTCGCTTGACGCTGCTG
binding signal (GST-Dm-Relish): 2.63 z-score
binding signal (GST-Aq-NF-kB): 1.59 z-score

CCGATTAACATCAAAAATTTCCGTGATGTTAATCGGGTCTTGATTCGCTTGACGCTGCTG
binding signal (GST-Dm-Relish): 1.61 z-score
binding signal (GST-Aq-NF-kB): 2.63 z-score

CCGATTAACATCAGGAAAGGCCATGATGTTAATCGGGTCTTGATTCGCTTGACGCTGCTG
binding signal (GST-Dm-Relish): 1.29 z-score
binding signal (GST-Aq-NF-kB): 1.31 z-score

CCGATTAACATCAAAAAAATTTCTGATGTTAATCGGGTCTTGATTCGCTTGACGCTGCTG
binding signal (GST-Dm-Relish): 1.41 z-score
binding signal (GST-Aq-NF-kB): 1.23 z-score

CCGATTAACATCACGTAAAACCCTGATGTTAATCGGGTCTTGATTCGCTTGACGCTGCTG
binding signal (GST-Dm-Relish): 3.01 z-score
binding signal (GST-Aq-NF-kB): 2.12 z-score

CCGATTAACATCAGGTATTTCCATGATGTTAATCGGGTCTTGATTCGCTTGACGCTGCTG
binding signal (GST-Dm-Relish): 2.79 z-score
binding signal (GST-Aq-NF-kB): 3.5 z-score

CCGATTAACATCAGGAATTTACATGATGTTAATCGGGTCTTGATTCGCTTGACGCTGCTG
binding signal (GST-Dm-Relish): 5.41 z-score
binding signal (GST-Aq-NF-kB): 1.28 z-score

CCGATTAACATCAGGAATTCCGATGATGTTAATCGGGTCTTGATTCGCTTGACGCTGCTG
binding signal (GST-Dm-Relish): 2.4 z-score
binding signal (GST-Aq-NF-kB): 1.28 z-score
